Measured values as given in PubChem BioAssay (NCATS).
Several values for one entry are separate records, joined by “and”; a condition that tells them apart may be missing. Equal entries are not always repeated. Records with an inconclusive call do not appear. Activity calls are given as the source filed them. Unless noted, the call rests on the fitted dose curve; in most records, active means well fitted curve in the direction sought with a large enough effect; inconclusive means small, poorly fitted or top-dose-only effect, or another doubt; inactive means no such curve, though single readings can be large; an effect the other way counts as inactive or inconclusive. Bridge positions count the residues as written; N and C are the ends. Square brackets hold non-standard residues; d marks the D form. Peptide text beside a SMILES is read from it. * marks the point of attachment. Octanoyl(6-Me) = CCC(C)CCCCC(=O)*; Dab = NCC[CH](N)C(=O)O

Experiments:
[1] = S16 Schwann cell viability assay (CellTiter-Glo assay) (AID 624031); further: nearly all actives have a fitted effect of over 70% in size; further: potency means the concentration at half of the fitted maximal effect;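 on activity change, negative = cytotoxicity: cellular ATP luminescence as a viability measure; plate controls were DMSO-treated cells for no effect and cell-free wells for full effect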
Summary of the method: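 CellTiter-Glo ATP luminescence counter-screen in untransfected S16 rat Schwann cells, 24h compound exposure at 37 degree Celsius after overnight seeding (500-750 cells/well); response scaled between cell-free wells and DMSO (0% activity), curves classed by r2 and magnitude.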

3D7 = experiment: qHTS profiling for inhibitors of Plasmodium falciparum proliferation (AID 504749); further: nearly all actives have a fitted effect of over 60% in size; further: potency means the concentration at half of the fitted maximal effect; conditions: P. falciparum in erythrocytes, SYBR Green DNA, 72 h; series mostly up to 28.7 µM
Summary of the method: (§1)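 Quantitative HTS: compounds pinned into medium, infected erythrocytes added (0.3% parasitemia, 2.5% hematocrit), 72 h culture at 37 C under 5% CO2. Saponin/Triton lysis with SYBR Green I, overnight RT, then fluorescence read.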

CP250 = experiment: as above; conditions: P. falciparum in erythrocytes, SYBR Green DNA, 72 h; series mostly up to 28.7 µM
Summary of the method: as §1

P93_24 = experiment: as above; conditions: P. falciparum in erythrocytes, SYBR Green DNA, 72 h; series mostly up to 28.7 µM
Summary of the method: as §1

[2] = Cell Viability - NIH 3T3 (AID 541); conditions: NIH 3T3 cell viability, qHTS; activity change, negative = cytotoxicity: at 92.2 µM (top of the series);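 further: cells exposed to compound for 40 hours; plate controls were DMSO alone for no effect and tamoxifen positive control for full effect; nearly all actives have a fitted effect of over 25% in size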
Summary of the method: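 Intracellular ATP (CellTiter-Glo luminescence, 20 min at room temperature) measured after 40 hr compound exposure at 37 °C of 1000 NIH 3T3 mouse fibroblasts/well in complete medium; AC50 derived by Hill-equation modelling of qHTS concentration-response curves.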

[3] = target: Voltage-gated inwardly rectifying potassium channel KCNH2 (Homo sapiens) (UniProt Q12809); experiment: qHTS Assay for Small Molecule Inhibitors of the Human hERG Channel Activity (AID 588834);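 further: top concentration of the series differs between compounds; on the % scale 0 is the no-effect control and ±100 the full control effect; lower thallium flux fluorescence means stronger hERG block; nearly all actives have a fitted effect of over 50% in size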
Summary of the method: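 Thallium-flux (FluxOR) read-out on FDSS: fluorescence read 10 s before and 2 min after stimulation buffer. hERG-BacMam-transduced U2OS cells, compound exposure about 10 min. AC50 by standard Hill equation.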

[4] = target: Nuclear receptor ROR-gamma (Homo sapiens) (UniProt P51449); experiment: qHTS assay for small molecule antagonists of the retinoid-related orphan receptor gamma (ROR-gamma) signaling pathway (AID 651802);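 further: CHO cells with doxycycline-induced ROR-gamma expression; luciferase reporter luminescence driven by ROR response element; on the % scale 0 is the no-effect control and ±100 the full control effect; nearly all actives have a fitted effect of over 60% in size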
Summary of the method: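 Luminescence (One-Glo, 30 min RT) measured 16 h after compound addition and doxycycline induction at 37C. Reporter: RORE-luciferase under TET-inducible ROR-gamma in CHO cells.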

[5] = qHTS assay for small molecule activators of the human pregnane X receptor (PXR) signaling pathway (AID 720659; call rule not given here; further: 0% is about no effect)
[6] = target: Cytochrome P450 3A4 (Homo sapiens) (UniProt P08684); experiment: qHTS Assay for Activators of Cytochrome P450 3A4 (AID 885); further: nearly all actives have a fitted effect of over 65% in size
Summary of the method: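 Using 20nM recombinant human CYP3A4 in potassium phosphate (200mM), substrate Luciferin-PPXE at 25uM, luminescent luciferin detection followed a 60-min RT NADPH reaction; data scaled to 57 uM ketoconazole.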

[7] = target: ATP-dependent 6-phosphofructokinase (Trypanosoma brucei brucei) (UniProt O15648); experiment: qHTS Assay to Find Inhibitors of T. brucei phosphofructokinase: hit validation (AID 492961);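 further: luminescence reports ADP formed as PFK phosphorylates fructose-6-phosphate with ATP; on the % scale 0 is the no-effect control and ±100 the full control effect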
Summary of the method: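 PFK 1.25 nM, F6P 0.5 mM, ATP 0.1 mM, MgCl2 5 mM, 0.1 M TEA pH 8.0, Tween20 0.01%, BSA 0.1%; 45 min RT. ADP-Glo two-step detection, luminescence. qHTS titration; curve fitting with curve-class categorization.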

PC26 = experiment: qHTS profiling for inhibitors of Plasmodium falciparum proliferation (AID 504749); further: nearly all actives have a fitted effect of over 60% in size; further: potency means the concentration at half of the fitted maximal effect; conditions: P. falciparum in erythrocytes, SYBR Green DNA, 72 h; series mostly up to 28.7 µM
Summary of the method: as §1

[8] = qHTS assay for small molecule antagonists of peroxisome proliferator-activated receptor delta signaling (AID 588535; active means well fitted inhibition curve with a large enough effect in the signal ratio, with a control signal flat, not every such curve was filed as active; the % refers to the signal ratio;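 on max response: cells co-treated with a PPAR-delta agonist as stimulator during compound exposure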); conditions: HEK293T PPARd-UAS-bla, beta-lactamase FRET ratio, 18 h; 460 nm channel
Summary of the method: (§2)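 Inhibition of PPAR-delta response element-driven beta-lactamase expression is measured in HEK293T cells exposed to a compound titration series for 18 hrs at 37 C. Half-maximal inhibition comes from Hill equation fitting.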

[9] = target: Peroxisome proliferator-activated receptor delta (Homo sapiens) (UniProt Q03181); experiment: as above
Summary of the method: as §2

[10] = qHTS assay for small molecule activators of the nuclear factor-kappa B (NF-kB) signaling pathway (AID 651749; active means well fitted activation curve with a large enough effect in the signal ratio; the % refers to the signal ratio; further: % of control where 0% means no effect); conditions: NF-kB-bla ME-180 cells, beta-lactamase FRET ratio, 16 h; stronger effect = higher value
Summary of the method: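 Human ME-180 cervical cells with an NF-kB-bla construct; compounds added via 23 nL pin transfer, DMSO as vehicle; incubation 16 hr. Reporter activity measured by FRET disruption.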

[11] = Cellular Toxicity (caspase-3) HepG2 (AID 654);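 further: cells exposed to compound for 16 hours before reading; 0% = DMSO alone and 100% = caspase signal from 100 µM tamoxifen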
Summary of the method: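 Caspase 3/7 activation is measured as a luminescence increase (aminoluciferin substrate) after 16 h compound exposure of human hepatocarcinoma HepG2 cells. AC50 values are Hill fits, scaled between DMSO baseline and 100 uM tamoxifen stimulation.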

[12] = qHTS assay for small molecule agonists of the antioxidant response element (ARE) signaling pathway (AID 651741; active means well fitted activation curve with a large enough effect in the signal ratio; the % refers to the signal ratio; further: % of control where 0% means no effect)
Summary of the method: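 Reporter: beta-lactamase under ARE, stably in HepG2. Exposure: 16 h, 37 C, compounds delivered in DMSO by pin tool after 5 h cell preincubation. Readout: FRET substrate fluorescence after 2 h at RT.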

[13] = qHTS assay for small molecule disruptors of the mitochondrial membrane potential - 5 hr assay (AID 651755; calls by dose curve; further: on the % scale 0 is the no-effect control and ±100 the full control effect; nearly all actives have a fitted effect of over 40% in size)
Summary of the method: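 Seed HepG2 overnight, add compound, incubate 5 hr at 37C and 5% CO2, stain 30 min with Mito-MPS, then measure monomer (490/535 nm) and aggregate (540/590 nm) fluorescence.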

[14] = Cell Viability - HepG2 (AID 433; calls by dose curve;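 further: potency means the concentration at half of the fitted maximal effect; cells exposed to compound for 40 hours; potency for ATP loss meaning cytotoxicity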); conditions: qHTS
Summary of the method: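 ATP luminescence (CellTiter-Glo) after 40 h compound exposure, 37 °C, HepG2, 1500 cells/well, complete medium. Normalized: DMSO = basal, 100 uM tamoxifen = 100% inhibition. AC50 via standard Hill equation.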

[15] = Cell Viability - HUV-EC-C (AID 542);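 further: cells exposed to compound for 40 hours; on the % scale 0 is the no-effect control and ±100 the full control effect; nearly all actives have a fitted effect of over 35% in size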
Summary of the method: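 CellTiter-Glo luminescence measured ATP loss in HUV-EC-C cells (1000/well) after 40 hr compound exposure at 37 °C, in complete culture medium. Concentration-response data were Hill-fitted to give AC50.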

[16] = Cellular Toxicity (caspase-3) BJ (AID 658);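 further: cells exposed to compound for 16 hours; 0% = DMSO basal and 100% = 10 µM staurosporine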
Summary of the method: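 Plated BJ cells (1000/well) rested 5 hr, received compound for 16 hr at 37 °C, then Caspase-Glo 3/7 reagent for 1 hr at room temperature before luminescence reading.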

Nuclear receptor ROR-gamma (Homo sapiens), sequence (P51449 whole entry, looked up): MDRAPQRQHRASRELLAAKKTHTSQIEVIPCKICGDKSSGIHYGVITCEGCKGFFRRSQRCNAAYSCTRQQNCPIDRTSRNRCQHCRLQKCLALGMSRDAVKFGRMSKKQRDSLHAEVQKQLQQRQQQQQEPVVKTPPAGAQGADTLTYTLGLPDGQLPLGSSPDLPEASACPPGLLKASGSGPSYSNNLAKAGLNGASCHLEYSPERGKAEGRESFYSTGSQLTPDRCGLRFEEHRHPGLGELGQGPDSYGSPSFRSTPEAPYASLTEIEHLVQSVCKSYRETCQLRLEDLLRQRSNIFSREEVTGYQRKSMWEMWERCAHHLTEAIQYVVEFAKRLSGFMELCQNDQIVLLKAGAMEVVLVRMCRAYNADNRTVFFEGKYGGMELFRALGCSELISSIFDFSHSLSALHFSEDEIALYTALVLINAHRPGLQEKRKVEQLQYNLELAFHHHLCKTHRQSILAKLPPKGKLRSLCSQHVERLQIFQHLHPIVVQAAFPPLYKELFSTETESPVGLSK
ATP-dependent 6-phosphofructokinase (Trypanosoma brucei brucei), sequence (O15648 whole entry, looked up): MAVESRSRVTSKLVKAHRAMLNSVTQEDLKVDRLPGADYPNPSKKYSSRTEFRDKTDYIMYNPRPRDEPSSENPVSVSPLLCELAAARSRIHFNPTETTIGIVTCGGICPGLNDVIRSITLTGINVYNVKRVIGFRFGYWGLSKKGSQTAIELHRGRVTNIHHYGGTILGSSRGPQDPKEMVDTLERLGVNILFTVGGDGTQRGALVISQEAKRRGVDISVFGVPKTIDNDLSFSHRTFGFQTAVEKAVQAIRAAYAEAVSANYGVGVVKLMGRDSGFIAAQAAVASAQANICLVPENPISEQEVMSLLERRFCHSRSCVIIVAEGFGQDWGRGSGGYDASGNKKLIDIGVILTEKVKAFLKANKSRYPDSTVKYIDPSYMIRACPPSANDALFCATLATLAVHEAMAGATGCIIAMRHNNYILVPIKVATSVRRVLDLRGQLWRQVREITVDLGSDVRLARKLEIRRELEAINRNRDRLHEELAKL
Cytochrome P450 3A4 (Homo sapiens), sequence (P08684 whole entry, looked up): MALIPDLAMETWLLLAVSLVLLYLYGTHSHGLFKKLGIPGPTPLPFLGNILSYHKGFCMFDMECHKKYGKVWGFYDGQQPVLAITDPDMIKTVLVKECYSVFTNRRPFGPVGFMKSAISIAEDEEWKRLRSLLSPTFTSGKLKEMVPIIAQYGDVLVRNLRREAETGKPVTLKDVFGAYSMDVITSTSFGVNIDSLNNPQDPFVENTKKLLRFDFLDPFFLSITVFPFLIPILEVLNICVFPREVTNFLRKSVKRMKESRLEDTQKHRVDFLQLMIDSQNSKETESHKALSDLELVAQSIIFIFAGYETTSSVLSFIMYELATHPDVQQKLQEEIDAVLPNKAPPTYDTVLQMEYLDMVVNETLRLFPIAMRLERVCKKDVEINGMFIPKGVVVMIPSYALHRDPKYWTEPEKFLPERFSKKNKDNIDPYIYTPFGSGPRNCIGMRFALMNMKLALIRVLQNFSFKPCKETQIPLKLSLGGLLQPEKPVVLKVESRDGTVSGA
Peroxisome proliferator-activated receptor delta (Homo sapiens), sequence (Q03181 whole entry, looked up): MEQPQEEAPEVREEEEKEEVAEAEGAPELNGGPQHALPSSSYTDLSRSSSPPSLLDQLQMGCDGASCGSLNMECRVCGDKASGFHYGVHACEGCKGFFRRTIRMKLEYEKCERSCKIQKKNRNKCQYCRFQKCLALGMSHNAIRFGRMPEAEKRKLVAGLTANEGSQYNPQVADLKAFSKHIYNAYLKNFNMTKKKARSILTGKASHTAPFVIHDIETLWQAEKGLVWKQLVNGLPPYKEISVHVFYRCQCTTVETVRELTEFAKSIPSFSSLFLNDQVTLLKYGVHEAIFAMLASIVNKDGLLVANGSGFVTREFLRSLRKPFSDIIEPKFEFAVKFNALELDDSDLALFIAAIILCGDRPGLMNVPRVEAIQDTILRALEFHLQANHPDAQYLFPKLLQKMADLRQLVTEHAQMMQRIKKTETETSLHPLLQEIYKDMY
Voltage-gated inwardly rectifying potassium channel KCNH2 (Homo sapiens), sequence (Q12809 whole entry, looked up): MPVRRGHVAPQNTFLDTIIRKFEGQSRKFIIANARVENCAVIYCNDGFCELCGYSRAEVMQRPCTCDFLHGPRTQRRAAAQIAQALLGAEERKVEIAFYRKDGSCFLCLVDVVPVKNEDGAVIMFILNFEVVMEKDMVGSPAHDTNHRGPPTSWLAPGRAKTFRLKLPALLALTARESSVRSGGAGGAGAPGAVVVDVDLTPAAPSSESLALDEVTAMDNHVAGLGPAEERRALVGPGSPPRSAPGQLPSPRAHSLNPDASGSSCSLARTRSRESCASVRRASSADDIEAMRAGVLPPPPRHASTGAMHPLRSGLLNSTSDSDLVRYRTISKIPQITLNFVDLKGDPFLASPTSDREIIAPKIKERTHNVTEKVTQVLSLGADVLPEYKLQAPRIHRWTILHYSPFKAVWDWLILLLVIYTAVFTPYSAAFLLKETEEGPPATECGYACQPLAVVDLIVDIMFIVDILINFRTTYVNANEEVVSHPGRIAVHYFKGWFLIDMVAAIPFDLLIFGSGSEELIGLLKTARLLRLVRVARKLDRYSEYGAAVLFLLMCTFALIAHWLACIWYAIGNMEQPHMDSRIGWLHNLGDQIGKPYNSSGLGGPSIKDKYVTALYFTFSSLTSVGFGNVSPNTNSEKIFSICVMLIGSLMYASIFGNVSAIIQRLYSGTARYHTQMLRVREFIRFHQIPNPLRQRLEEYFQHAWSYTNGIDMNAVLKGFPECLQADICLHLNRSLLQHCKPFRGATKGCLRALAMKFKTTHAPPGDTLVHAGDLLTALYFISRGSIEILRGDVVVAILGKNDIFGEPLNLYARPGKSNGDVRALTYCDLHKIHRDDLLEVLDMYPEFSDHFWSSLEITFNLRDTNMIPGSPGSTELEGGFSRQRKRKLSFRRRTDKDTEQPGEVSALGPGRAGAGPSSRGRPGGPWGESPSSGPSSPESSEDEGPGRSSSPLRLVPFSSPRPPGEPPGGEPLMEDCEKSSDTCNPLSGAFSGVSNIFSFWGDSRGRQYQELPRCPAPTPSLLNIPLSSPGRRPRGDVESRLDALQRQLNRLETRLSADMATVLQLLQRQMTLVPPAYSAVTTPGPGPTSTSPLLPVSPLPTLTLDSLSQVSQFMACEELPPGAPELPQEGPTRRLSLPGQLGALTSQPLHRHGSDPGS

CCN1/C(=C/C=C/C=C/c2sc3ccccc3[n+]2CC)Sc2ccccc21
active: Potency [1] 7.21 µM | Potency (3D7) 2 µM | Potency (CP250) 3.98 µM | Potency (P93_24) 3.55 µM

O[C@@H]([C@H](O)[C@@H](O)CBr)[C@@H](O)CBr
inactive: Potency [2] | Potency [3] | Potency [4] | outcome [5]

O=c1cc(-c2cccc(O)c2)oc2c(O)c(O)ccc12
inactive: outcome [6]

CCC(=O)O[C@@H](OP(=O)(CCCCc1ccccc1)CC(=O)N1C[C@H](C2CCCCC2)C[C@H]1C(=O)O)C(C)C (stereo partly specified)
inactive: outcome [7] | Potency [1] | Potency (3D7) | Potency (CP250) | Potency (PC26)

CC1CCC(C(C)C)C(OC(=O)c2ccccc2O)C1 (stereo unspecified)
inactive: outcome [7] | Potency [1] | Potency (3D7) | Potency (CP250) | Potency (P93_24) | Potency (PC26)

O=NCc1ccc([N+](=O)[O-])o1
inactive: outcome [7] | Potency [1]

Cc1cccc(O)c1
-22.1% and -37.2%: max response [8]
inactive: Potency [9] | activation [10] -0.103% and -1.79%

CO/N=C(/C(=O)N[C@@H]1C(=O)N2C(C(=O)O)=CCS[C@H]12)c1csc(N)n1
inactive: Potency [1] | Potency (3D7) | Potency (CP250) | Potency (P93_24) | Potency (PC26)

O=S(=O)(O)c1ccccc1
inactive: Potency [2] | outcome [11] | Potency [9] | Potency [3] | Potency [12] | activation [10] 0.223% | Potency [13] | Potency [4] | outcome [5]
1.28%: max response [8]

O=C1CCc2ccccc2O1
inactive: Potency [14] > 92 µM | Potency [2] | outcome [11] | Potency [13] | outcome [5]

Cc1cc(CC(C)CC(C)(C)C)n(O)c(=O)c1 (stereo unspecified)
active: Potency (3D7) 2 µM | Potency (CP250) 1.12 µM | Potency (P93_24) 2.24 µM | Potency (PC26) 3.79 µM
inactive: outcome [7]

COc1cc(/C=C/C(=O)N2CCC=CC2=O)cc(OC)c1OC
inactive: outcome [6]

CC1(C)S[C@@H]2[C@H](NC(=O)COc3ccccc3)C(=O)N2[C@H]1C(=O)O
39.2%: max response [8]
inactive: outcome [7] | Potency [9] | activation [10] -1.54% | Potency (3D7) | Potency (CP250) | Potency (P93_24) | Potency (PC26) | outcome [5]

CCC(C)CCCCC(=O)NC(CCN)C(=O)NC(C(=O)NC(CCN)C(=O)NC1CCNC(=O)C(C(C)O)NC(=O)C(CCN)NC(=O)C(CCN)NC(=O)C(CC(C)C)NC(=O)C(Cc2ccccc2)NC(=O)C(CCN)NC1=O)C(C)O (stereo unspecified) ({Octanoyl(6-Me)}-[Dab]T[Dab][Dab][Dab]FL[Dab][Dab]T; lactam 4-C; configuration not given here)
inactive: Potency (3D7) | Potency (CP250) | Potency (PC26)

c1ccc2scnc2c1
3.24%: max response [8]
inactive: Potency [14] > 92 µM | outcome [15] | outcome [16] | Potency [9] | activation [10] -1.1% | Potency [4] | outcome [5]

Nc1nc(-c2ccc(Cl)c(Cl)c2)c(-c2ccncc2)s1
inactive: outcome [6]

CC(C)(CO)C(O)C(=O)NCCCC(=O)O (stereo unspecified)
inactive: Potency [1]

O=C(O)c1ccccc1C(c1ccc(O)cc1)c1ccc(O)cc1
inactive: outcome [15] | outcome [16] | Potency [9] | Potency [12] | activation [10] -1.81% and -6.43% | Potency [4]
8.38% and 8.06%: max response [8]

Nc1nc(Cl)nc2c1ncn2C1CC(O)C(CO)O1 (stereo unspecified)
inactive: Potency (PC26)

CO[C@@H]1[C@@H](OC2OC(C)C(OC3CC(C)(O)C(OC(=O)CC(C)C)C(C)O3)C(N(C)C)C2O)[C@@H](CC=O)C[C@@H](C)C(=O)/C=C\C2O[C@H]2C[C@@H](C)OC(=O)C[C@H]1OC(C)=O (stereo partly specified)
inactive: outcome [7] | Potency [1]
active: Potency (3D7) 11.2 µM | Potency (CP250) 10 µM | Potency (P93_24) 8.91 µM
